Compounds without any hit were thinned out: in the full panel of roughly 83,000, 20% have a hit.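 Step 1: grow cells in 96-well plates. Step 2: add test compound at a single concentration. Step 3: incubate 48 h. Step 4: record percent growth.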 Unmarked numbers belong to inactive results. Active and inactive are the calls of the source. How the source made its calls: active means growth percent below 10; inactive means the rest.
System: RPMI-8226 leukemia
Experiment: NCI-60 one-dose screen, 48 h (100 = growth as untreated, 0 = no growth, -100 = all killed)
Conditions: 10 µM unless noted

How did the growth turn out when `CCCCCCNC(=O)Oc1ccc(/C(=C(\C)c2ccccc2)c2ccc(OCCCN(C)C)cc2)cc1` was run?
Its growth is 81.6%.

For `Cc1cc(Cl)nc(N(CCNc2ccnc3cc(Cl)ccc23)Cc2ccccn2)n1`, which growth is on record?
Its growth is 26.6%.

For `COc1ccc(-c2cnc3c(-c4cccc5cnccc45)cnn3c2)cc1`, which growth is on record?
The growth was 40.8%.

For `Cc1nc2ccc(Cl)cn2c1-c1nnc(SCc2ccc([N+](=O)[O-])cc2)o1`, which growth is on record?
Its growth is 81.9%.

For `CC(C)(C)[Si](C)(C)OC1[C@@H](O[Si](C)(C)C(C)(C)C)[C@@H](CNC(=O)NC(=O)CCl)O[C@H]1n1cnc2c(NC(=O)Nc3ccccc3)ncnc21` (some centres not stated), which growth is on record?
Its growth is 16.7%.

How did the growth turn out when `O=C1C=CC(=O)N1c1cccc(Cl)c1` was run?
The growth was 95.6%.

Which growth does the source give for `O=C(O)c1ccc2c(c1)C(=O)N(Cc1ccccc1)C2=O` here?
The growth was 95.5%.

With `O=C(Cc1ccccc1)NNc1nc(Cl)nc(N2CCN(C(c3ccccc3)c3ccccc3)CC2)n1` as the compound, how does the growth read?
Its growth is 101%.

`COc1cc(C2C3=C(COC3=O)N(CCO)c3cc4c(cc32)CCC4)cc(OC)c1OC` (configuration not stated) was tested. Which growth did it give?
Its growth is 17.9%.

How did the growth turn out when `COc1cc(-c2cc(-c3ccc(N(C)C)cc3)nc(N3CCOCC3)c2C#N)cc(OC)c1OC` was run?
Its growth is 9.28% (active).

Which growth does the source give for `Cc1nc2sccn2c1-c1cn2ccsc2n1` here?
The growth was 65%.

`O=C1/C=C/[C@@H](O)[C@@H]2C[C@@H](O)C[C@H]2/C=C/CCC[C@H](CCc2cccc3ccccc23)O1` was tested. Which growth did it give?
Its growth is 22%.

Which growth does the source give for `COc1cc2c(cc1OC)C(=O)/C(=C/c1cc(C)c(O)c(C)c1)S2` here?
Its growth is 21.6%.

`Cc1ccc(-n2c3c(c(-c4ccccc4)c2-c2ccccc2)C2=NCCN2C=N3)cc1` was tested. Which growth did it give?
Its growth is 77.8%.

For `CSc1nc2sc3cccc(Cl)c3n2c(=N)c1C#N`, which growth is on record?
The growth was 90.7%.

System: OVCAR-8 ovarian
Experiment: as above
Conditions: 10 µM unless noted

For `CC1(C)NCCC[C@]2(C)[C@H]3CC[C@@H]4[C@H]5[C@H](C(=O)/C=C/c6ccco6)CC[C@]5(CO)CC[C@@]4(C)[C@]3(C)CC[C@@H]12`, which growth is on record?
Its growth is 95.2%.

How did the growth turn out when `CCCCCCNC(=O)Oc1ccc(/C(=C(\C)c2ccccc2)c2ccc(OCCCN(C)C)cc2)cc1` was run?
The growth was 86.9%.

How did the growth turn out when `Cc1ccc(-n2nc3c(c(C#N)c2=O)CC(c2ccccc2[N+](=O)[O-])C([N+](=O)[O-])=C3O)cc1` (configuration not stated) was run?
Its growth is 90.2%.

How did the growth turn out when `CN1CCN(CCNc2nccc(-c3c(-c4cccc(O)c4)nc4sccn34)n2)S1(=O)=O` was run?
The growth was 73.3%.

For `NC(=NCCCOc1ccc(F)cc1)Nc1ccc(Cl)cc1`, which growth is on record?
The growth was 90.1%.

`Cc1cc(Cl)nc(N(CCNc2ccnc3cc(Cl)ccc23)Cc2ccccn2)n1` was tested. Which growth did it give?
The growth was 39.3%.

Which growth does the source give for `COc1ccc(-c2cnc3c(-c4cccc5cnccc45)cnn3c2)cc1` here?
The growth was 41.8%.

How did the growth turn out when `CCOC(=O)c1cc(C#N)n2ccc3ccccc3c12` was run?
The growth was 100%.

How did the growth turn out when `N#CC(C(=O)/C(=N/NC(=O)c1ccccc1O)C(C#N)c1ccccc1)c1ccccc1` (configuration not stated) was run?
The growth was 52.3%.

Which growth does the source give for `N#C/C(=C\c1cccc(C#N)c1)c1ccccc1` here?
Its growth is 111%.

With `Cc1nc2ccc(Cl)cn2c1-c1nnc(SCc2ccc([N+](=O)[O-])cc2)o1` as the compound, how does the growth read?
The growth was 36.8%.

`CCN(CC)CCn1c(=O)c2cc(OC)c(OC)cc2c2ccc3cc4c(cc3c21)OCO4` was tested. Which growth did it give?
Its growth is 53.2%.

How did the growth turn out when `COc1ccc2nc(-c3ccc(-c4noc(-c5cc(OC)c(OC)c(OC)c5)n4)cc3)[nH]c2c1` was run?
Its growth is 33.6%.

How did the growth turn out when `CC(C)(C)[Si](C)(C)OC1[C@@H](O[Si](C)(C)C(C)(C)C)[C@@H](CNC(=O)NC(=O)CCl)O[C@H]1n1cnc2c(NC(=O)Nc3ccccc3)ncnc21` (some centres not stated) was run?
The growth was 1.14% (active).

For `O=C1C=CC(=O)N1c1cccc(Cl)c1`, which growth is on record?
Its growth is 107%.

Which growth does the source give for `O=C(Cc1ccccc1)NNc1nc(Cl)nc(N2CCN(C(c3ccccc3)c3ccccc3)CC2)n1` here?
Its growth is 91.8%.

How did the growth turn out when `O=C(/C=C/c1c(-c2ccc(Cl)cc2)nn(-c2ccccc2)c1C(F)(F)F)c1ccc(Cl)cc1` was run?
The growth was 77.8%.

For `O=C1Nc2ccccc2/C1=C\c1c(-c2ccc(F)cc2)nc2ccccn12`, which growth is on record?
Its growth is 86.8%.

How did the growth turn out when `COc1cc(C2C3=C(COC3=O)N(CCO)c3cc4c(cc32)CCC4)cc(OC)c1OC` (configuration not stated) was run?
Its growth is 31.5%.

`CC(c1ccccc1)C(C(=O)c1ccccc1)c1ccccc1` (configuration not stated) was tested. Which growth did it give?
The growth was 63.7%.

With `C#Cc1cccc(NC(=O)Nc2cccc(NC(=O)CCl)c2)c1` as the compound, how does the growth read?
Its growth is -7.18% [8.25 µM] (active).

For `COc1cc(-c2cc(-c3ccc(N(C)C)cc3)nc(N3CCOCC3)c2C#N)cc(OC)c1OC`, which growth is on record?
Its growth is 22.4%.
